According to ChEMBL document CHEMBL4808148, “HDAC6 screening dataset using tau-based substrate in an enzymatic assay yields selective inhibitors and activators” (2021):
The whole screen tested about 5,600 compounds, of which about 150 (2.7%) showed an effect of 50% or more. Only a selection was taken, and strong results are over-represented in it overall. Starred links: 1 amine or outer side, 2 acyl side, 3 side chain; linkers in the order of their positions; H or OH if unused. Positions of bridges follow the written chain, without caps; N, C: chain ends. Non-standard residues stand in square brackets, D forms with d. Residues, ends and D or L forms follow the SMILES beside them. ξ: configuration not given here. *: point of attachment. hTyr(3S-OH,4S-OH,3'-OSO3H) = N[C@H](C(=O)O)[C@H](O)[C@@H](O)c1ccc(O)c(OS(=O)(=O)O)c1; Orn(4R-OH,5R-OH) = O=C([C@H](C[C@@H](O)[C@@H](O)N[*:3])N[*:1])[*:2]; Pro(3S-OH,4S-Me) = C[C@H]1CN[C@H](C(=O)O)[C@H]1O; X1 = CCCCCOc1ccc(-c2cc(-c3ccc(C(=O)*)cc3)no2)cc1; Gln(3R-OH) = NC(=O)C[C@@H](O)[C@H](N)C(=O)O; Hyp = O=C(O)[C@@H]1C[C@@H](O)CN1; ξThr(3R) = C[C@@H](O)C(N)C(=O)O

What was measured:
[1] = target: T1, Protein deacetylase HDAC6 (Homo sapiens) (UniProt Q9UBN7); conditions: at 10 µM
T1 sequence (whole entry): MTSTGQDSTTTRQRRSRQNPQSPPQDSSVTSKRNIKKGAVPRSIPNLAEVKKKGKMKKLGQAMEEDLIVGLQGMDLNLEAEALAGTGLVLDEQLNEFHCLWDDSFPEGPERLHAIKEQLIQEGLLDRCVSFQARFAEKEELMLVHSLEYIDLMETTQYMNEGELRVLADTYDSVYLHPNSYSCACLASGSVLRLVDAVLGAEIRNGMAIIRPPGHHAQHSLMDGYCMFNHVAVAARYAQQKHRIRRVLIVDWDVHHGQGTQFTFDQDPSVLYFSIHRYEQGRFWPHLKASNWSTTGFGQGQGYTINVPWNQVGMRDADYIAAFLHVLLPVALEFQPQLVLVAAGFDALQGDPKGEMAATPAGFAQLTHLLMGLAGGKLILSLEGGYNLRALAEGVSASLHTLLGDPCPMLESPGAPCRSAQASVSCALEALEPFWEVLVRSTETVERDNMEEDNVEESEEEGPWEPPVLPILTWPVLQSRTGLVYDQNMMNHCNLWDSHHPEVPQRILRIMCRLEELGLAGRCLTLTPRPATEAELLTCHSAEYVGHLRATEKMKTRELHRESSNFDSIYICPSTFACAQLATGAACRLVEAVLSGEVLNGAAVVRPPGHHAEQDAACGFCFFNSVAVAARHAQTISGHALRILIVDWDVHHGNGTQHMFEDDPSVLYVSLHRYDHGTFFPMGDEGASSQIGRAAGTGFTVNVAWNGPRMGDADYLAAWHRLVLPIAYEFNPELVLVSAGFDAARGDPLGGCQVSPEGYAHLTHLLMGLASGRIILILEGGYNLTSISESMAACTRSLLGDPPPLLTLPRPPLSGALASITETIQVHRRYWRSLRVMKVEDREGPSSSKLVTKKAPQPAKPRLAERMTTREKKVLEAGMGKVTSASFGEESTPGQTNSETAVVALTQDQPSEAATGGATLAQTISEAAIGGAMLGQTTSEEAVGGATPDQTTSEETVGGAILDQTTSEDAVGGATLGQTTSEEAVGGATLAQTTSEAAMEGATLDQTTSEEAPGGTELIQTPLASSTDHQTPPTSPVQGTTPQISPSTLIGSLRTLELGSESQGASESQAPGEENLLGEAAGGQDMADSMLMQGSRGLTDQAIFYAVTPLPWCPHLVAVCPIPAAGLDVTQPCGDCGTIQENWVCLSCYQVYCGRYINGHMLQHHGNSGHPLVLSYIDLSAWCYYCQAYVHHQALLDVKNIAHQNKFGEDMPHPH

[2] = target: Protein deacetylase HDAC6 (Homo sapiens) (UniProt Q9UBN7); conditions: at 10 µM; remark: listed apart in the source

| Molecule | inhibition [1] [%] | inhibition [2] [%] |
| --- | --- | --- |
| c1ccc(CN2CCC3(CCc4ccccc43)CC2)cc1 | -2.02 |  |
| Nc1ncnc2c1c(-c1ccc(Oc3ccccc3)cc1)nn2C1CCCC1 | -1.59 |  |
| CO/N=C(\C(=O)N[C@@H]1C(=O)N2C(C(=O)O)=C(C)CS[C@H]12)c1csc(N)n1 | 1.72 |  |
| O=C(OCCO)c1ccccc1O | 0.47 |  |
| PHENYLMERCURIC ACETATE, CHEMBL1333953 |  | 62 |
| CCCCCOc1ccc(-c2cc(-c3ccc(C(=O)N[C@H]4C[C@@H](O)[C@@H](O)NC(=O)[C@@H]5[C@@H](O)[C@@H](C)CN5C(=O)[C@H]([C@H](O)CC(N)=O)NC(=O)[C@H]([C@H](O)[C@@H](O)c5ccc(O)c(OS(=O)(=O)O)c5)NC(=O)[C@@H]5C[C@@H](O)CN5C(=O)C([C@@H](C)O)NC4=O)cc3)no2)cc1 (stereo partly drawn) (X1-[Orn(4R-OH,5R-OH)][ξThr(3R)][Hyp][hTyr(3S-OH,4S-OH,3'-OSO3H)][Gln(3R-OH)][Pro(3S-OH,4S-Me)]; lactam 1-C) | 4.51 |  |
| CC(=O)N1CCC[C@H]1C(=O)N[C@@H](Cc1cnc[nH]1)C(=O)N[C@@H](CO)C(=O)N[C@@H](CS)C(=O)N[C@@H](CC(N)=O)C(N)=O (Ac-PHSCN-NH2) | -4.4 |  |
| O=C(O)CC1CC(c2ccccc2)=NO1 (stereo unspecified) | -4.54 |  |
| CC(C)OC(=O)Nc1cccc(Cl)c1 | -4.5 |  |
| CC(=O)OCC1=C(C(=O)O)N2C(=O)[C@@H](NC(=O)CS/C(=N/C(C)C)NC(C)C)[C@H]2SC1 | -0.21 |  |
| C#CC1(OCC(O)CN2CCN(c3cccc(C(F)(F)F)c3)CC2)CCCCC1 (stereo unspecified) | 3.19 |  |
| CNC[C@@H]1CC[C@@H](N)[C@H](O[C@H]2[C@H](O)[C@@H](O[C@H]3OC[C@](C)(O)[C@H](NC)[C@H]3O)[C@H](N)C[C@@H]2N)O1 | -3.43 |  |
| CC(=O)NS(=O)(=O)c1ccc(NC(=O)c2ccccc2C(=O)O)cc1 | -6.68 |  |
| O=C(O)c1cc(/N=N/c2ccc(O)c(C(=O)O)c2)ccc1O | 95.1 |  |
| CC(=O)OC[C@H](N)C(=O)O | 3.65 |  |
| CC(C)(C)c1ccc(O)cc1 | -5.54 |  |
| C=CC(=O)N1CCC[C@@H](n2c(=O)n(-c3ccc(Oc4ccccc4)cc3)c3c(N)ncnc32)C1 | 6.07 |  |
| CCCCCCCCC(=O)NCc1ccc(O)c(OC)c1 | 58.8 |  |
| gallium-triquinolin-8-olate, CHEMBL4303465 |  | 8.35 |
| CC(=O)Oc1ccccc1C(=O)Nc1ncc([N+](=O)[O-])s1 | 98.3 |  |
| Cc1nc2cnc3ccc(C#Cc4cccnc4)cc3c2n1-c1ccc(C(C)(C)C#N)cc1 | 3.93 |  |
| CN1C[C@@H]2CN(c3ccc(-c4ccccc4)nn3)C[C@@H]2C1 | 57.6 |  |
| Cc1oc(-c2ccccc2)nc1CCOc1ccc(CC2SC(=O)NC2=O)c2sccc12 (stereo unspecified) | -4.87 |  |

| Molecule | inhibition [1] [%] | inhibition [2] [%] |
| --- | --- | --- |
| O=C(Nc1cc(C(F)(F)F)ccc1O)Nc1cc(C(F)(F)F)ccc1O | 0.26 |  |
| O=C(O)c1ccccc1NCCc1ccccc1 | 7.74 |  |
| O=C(CCBr)N1CC[N+]2(CC1)CC[N+]1(CCN(C(=O)CCBr)CC1)CC2 | 0.06 |  |
| O=C(OCC(COC(=O)c1cccnc1)(COC(=O)c1cccnc1)COC(=O)c1cccnc1)c1cccnc1 | -1.03 |  |
| CCC(=O)O[C@]1(C(=O)COC(C)=O)CC[C@H]2[C@@H]3C[C@H](C)C4=CC(=O)C=C[C@]4(C)[C@H]3[C@@H](O)C[C@@]21C | 1.57 |  |
| Cc1[nH]c(/C=C2\C(=O)Nc3cc(-c4ccccc4)ccc32)c(C)c1CCC(=O)O | 96.4 |  |
| O=C(O)c1cc(O)c(O)c(O)c1 | -7.85 |  |
| CC(NC(=O)[C@@H](N)Cc1ccc(O)cc1)C(=O)NCC(=O)N(C)[C@@H](Cc1ccccc1)C(=O)N[C@H](CO)CC[S+](C)[O-] (stereo in doubt) | 2.35 |  |
| CN(C)c1ccc(C(=O)NCCCCCCC(=O)NO)cc1 | 97.6 |  |
| Cc1[nH]c(/C=C2\C(=O)Nc3ccc(F)cc32)c(C)c1C(=O)NCCN1CCCC1 | 2.96 |  |
| N#Cc1cc(-c2n[nH]c(-c3ccncc3)n2)ccn1 | 61.8 |  |
| C[C@H]1O[C@@H](O[C@H]2CC[C@@]3(C)[C@H](CC[C@@H]4[C@@H]3C[C@@H](O)[C@]3(C)[C@@H](C5=CC(=O)OC5)CC[C@]43O)C2)C[C@H](O)[C@@H]1O[C@H]1C[C@H](O)[C@H](O[C@H]2C[C@H](O)[C@H](O[C@@H]3O[C@H](CO)[C@@H](O)[C@H](O)[C@H]3O)[C@@H](C)O2)[C@@H](C)O1 | -2.28 |  |
| CCCSc1ccc2[nH]c(NC(=O)OC)nc2c1 | 41.8 |  |
| CCc1nc2c(C)nc(C)cc2n1-c1ccc(CCNC(=O)NS(=O)(=O)c2ccc(C)cc2)cc1 | -2.18 |  |
| Miriplatin, CHEMBL4303713 |  | -1.16 |
| N#Cc1cnc2c(Cl)cc(NCc3cn(CCN4CCCCCC4)nn3)cc2c1Nc1ccc(F)c(Cl)c1 | -2.34 |  |
| O=C(/C=C/c1cccc(F)c1)NC1CC1 | 8.47 |  |
| CSc1nc2ccc3nc(NC(=O)C(c4ccccc4)c4ccccc4)sc3c2s1 | -1.3 |  |
| O=C(O)c1ccccc1O | 3.65 |  |
| GADOTERIDOL, CHEMBL1200593 |  | -0.37 |
| CCOC(=O)Nc1ccc(NCc2c(C)cc(C)cc2C)cc1N | -1.7 |  |
| Cc1cc(O)cc2c1O[C@@](C)(CCC[C@@H](C)CCC[C@@H](C)CCCC(C)C)CC2 | -3.19 |  |
| c1ccc(CCNc2nc(-c3ccccc3)cs2)cc1 | 83.7 |  |
